The values below come from ChEMBL document CHEMBL1157539, “Thousands of chemical starting points for antimalarial lead identification” (Nature, 2010).

The term Inhibition denotes how much of the control response was suppressed. Read a low Inhibition as little suppression.

Holding throughout (format): functional
Assay [1] relates to Plasmodium falciparum. As to the kind of experiment: GSK_TCMDC: Inhibition of Plasmodium falciparum 3D7 in whole red blood cells, using parasite LDH activity as an index of growth. Test compounds present at 2uM.
Assay [2] deals with Plasmodium falciparum. Description: GSK_TCMDC: Inhibition of Plasmodium falciparum Dd2 in whole red blood cells, using parasite LDH activity as an index of growth. Test compounds present at 2uM.
In assay [3] the test system is HepG2. Description: GSK_TCMDC: Percent inhibition of human HepG2 cell line. Test compounds present at 10uM.

For the molecule `O=C(Nc1ccc([N+](=O)[O-])cc1Br)c1cc2ccccc2nc1Cl`, the Inhibition in assay [1] came to 97%; in assay [2] it was 68%; in assay [3], 0%.

Consider `NC1=NC(c2ccccc2)(c2ccccc2)C(=O)N1CC1CCC1.O=CO`, for which the Inhibition was 96% in assay [1], 74% in assay [2] and 17% in assay [3].

On to `CCCN1CCN(CCNC(=O)c2cccc(Nc3nccc(Nc4ccc(Oc5ccccc5)cc4)n3)c2)CC1`, for which the Inhibition came out at 99% in assay [1], 96% in assay [2] and 56% in assay [3].

As for `CCN(CCO)CCc1cccc(Nc2nccc(-c3c(-c4ccc(NC(=O)N(CC)CC)cc4)nn4ccccc34)n2)c1.Cl`, the Inhibition is listed as 100% in assay [1], 95% in assay [2] and 46% in assay [3].

Consider `O=C(NCCNc1nc(NCCNC(=O)Nc2ccccc2)c2ccc(=O)n(-c3c(F)cccc3F)c2n1)Nc1ccccc1`, for which the Inhibition in assay [1] stood at 94%; in assay [2], 87%; in assay [3], 1%.

For the molecule `O=C(/C=C/c1ccc(Cl)c(Cl)c1)NCCCCCN1CCC(c2cn[nH]c2-c2ccccc2)CC1`, the Inhibition worked out at 85% in assay [1], 0% in assay [2] and 28% in assay [3].

As for `COc1ccccc1CCNc1ncnc2c1[nH]c1ccc(F)cc12`, the Inhibition in assay [1] was determined as 95%; in assay [2], 68%; in assay [3], 49%.

Take `Cc1n[nH]c2cc(Nc3ccnc(Nc4ccc(CN5CCOCC5)cc4)n3)ccc12`: the Inhibition in assay [1] is recorded as 97%; in assay [2] it was 5%; in assay [3], 22%.

As to `Cc1ccc(C(CC(=O)Nc2nccs2)c2ccc(OC(C)C)cc2)cc1` (stereo not drawn), the Inhibition in assay [1] was 94%; in assay [2], 90%; in assay [3], 5%.

In the case of `Cc1cccc(Nc2nc(NCCCCN)nc3cc[nH]c(=O)c23)c1.O=C(O)C(F)(F)F`, the Inhibition in assay [1] was 98%; in assay [2], 97%; in assay [3] it was 34%.

For the molecule `COc1ccc(CNc2ccnc3cc(OC)ccc23)cc1`, the Inhibition turned out to be 100% in assay [1], 74% in assay [2] and 7% in assay [3].
